SMILES strings stand for the structures. “And” between values parts separate entries of the source, which are not always exact repeats. Equal entries are not always repeated. Compounds without any hit were thinned out: in the full panel of roughly 83,000, 20% have a hit.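 Step 1: grow cells in 96-well plates. Step 2: add test compound at a single concentration. Step 3: incubate 48 h. Step 4: record percent growth.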 The source made the active and inactive calls.

The test system of the experiment is SW-620 colon. Put plainly: NCI-60 one-dose screen, 48 h (100 = growth as untreated, 0 = no growth, -100 = all killed). Particulars: 10 µM. As for the experimental part: Growth inhibition of the SW-620 human tumor cell line is measured as a screen for anti-cancer activity. Cells are grown in 96 well plates and exposed to the test compound for 48 hours. Compounds are tested at a single concentration, which is 10^-5 M for most compounds. The reported endpoint is percent growth (GI% or GIPRCNT), where numbers from 0 - 100% represent growth inhibition, and numbers from -100% - 0 represent cell death. For example, a value of 40 represents 60% growth inhibition. A value of 0 means no net growth occurred over the course of the experiment. A value of -40 indicates 40% of cells at the beginning of the experiment died by the end of the experiment. A value of -100 means all cells are dead at the end of the experiment.
NCI-60 Human Tumor Cell Lines Screen was performed using the standard one-dose NCI protocol, which is described in more detail at https://dtp.cancer.gov/discovery_development/nci-60/default.htm.
Compounds with GIPRCNT values below 10 were considered active. Activity score was based on GIPRCNT using the following formula: […]
Score is 0 for GIPRCNT values of 100 or above, 50 for GIPRCNT values of 0, and 100 for GIPRCNT values of -100.
Turning to `CC1=C[C@H]2O[C@@H]3C[C@H]4OC(=O)/C=C\C=C\[C@H]([C@@H](C)O)OCC[C@@H](C)[C@H](O)C(=O)OC[C@@]2(CC1)[C@]4(C)[C@]31CO1`, the growth is 0.381% (active). Next, `C/C=C/CC(C)C(O)[C@H](NC(=O)[C@@H]1CCCN1C(=O)C(C)(C)NC(=O)CCCCCCCCC)C(=O)N[C@@](C)(CC)C(=O)N[C@@H](CCC(N)=O)C(=O)N[C@H](CCC(N)=O)C(=O)NC(C)(C)C(=O)N[C@@](C)(CC)C(=O)N[C@@H](CCC(N)=O)C(=O)N[C@H](CC(C)C)C(=O)N[C@H](CO)CC(C)C` (stereo not given in full): 99.1% (inactive) and 3.5% (active); `C/C=C/CC(C)C(O)[C@H](NC(=O)[C@@H]1CCCN1C(=O)C(C)(C)NC(=O)CCCCCCCCC)C(=O)NC(C)(C)C(=O)N[C@@H](CCC(N)=O)C(=O)N[C@H](CCC(N)=O)C(=O)NC(C)(C)C(=O)NC(C)(C)C(=O)N[C@@H](CCC(N)=O)C(=O)N[C@H](CC(C)C)C(=O)N[C@H](CO)CC(C)C` (stereo not given in full): 33.1% (inactive) and 15.3% (inactive). As for `CC1=C2C(=C[C@@](C)(C=O)[C@@H]2O)C(=O)[C@](C)(O)C12CC2`, the figure is 10.1% (inactive); as for `CC1=C[C@H]2O[C@@H]3C[C@@H](O)[C@](C)([C@@]2(C)CC1)[C@@]31CO1`, 24% (inactive); as for `CC(=O)O[C@@H]1[C@@H]2O[C@H]2[C@@](C)(O)C(=O)[C@@H](C)C/C=C/[C@H]2[C@@H]3O[C@]3(C)[C@@H](C)C3[C@H](Cc4ccccc4)NC(=O)[C@@]312` (stereo not given in full), 55.5% (inactive). Consider `C/C=C\C(=O)O[C@@H]1CC2O[C@@H]3C=C(C)C(=O)C[C@]3(C)[C@]1(C)[C@]21CO1`, for which the growth is 0.59% (active). Next, `CN1C(=O)[C@]23SSC1(C)C(=O)N2[C@H]1Nc2ccccc2C1([C@@]12c4ccccc4N[C@@H]1N1C(=O)C4(C)SS[C@]1(C(=O)N4C)[C@H]2O)[C@@H]3O` (stereo not given in full): -88.2% (active). As to `CC1=C2C(=C[C@@](C)(COS(C)(=O)=O)[C@@H]2O)C(=O)[C@](C)(O)C12CC2`, the growth was 11.7% (inactive).

Consider `C/C=C/CC(C)C(O)[C@H](NC(=O)[C@@H]1CCCN1C(=O)C(C)(C)NC(=O)CCCCCCCCC)C(=O)N[C@@](C)(CC)C(=O)N[C@@H](CCC(N)=O)C(=O)N[C@H](CCC(N)=O)C(=O)NC(C)(C)C(=O)NC(C)(C)C(=O)N[C@@H](CCC(N)=O)C(=O)N[C@H](CC(C)C)C(=O)N[C@H](CO)CC(C)C` (stereo not given in full), for which the growth is 38.1% (inactive) and 93% (inactive). As to `C[C@@H]1CCC/C=C/[C@H]2C[C@@H](O)C[C@@H]2[C@@H](O)/C=C/C(=O)O1`, the growth was 10.3% (inactive).

As for `COC(=O)[C@H]1[C@@H](O)[C@@]2(O)c3c(OC)cc(OC)cc3O[C@@]2(c2ccc(OC)cc2)[C@@H]1c1ccccc1`, the growth is 3.66% (active).

Regarding `CC1=C(CN(O)C(N)=O)C2=C(C)C3(CC3)[C@](C)(O)C(=O)C2=C1`, the growth is 8.93% (active). As for `CCCCCCCCCC(=O)N[C@@](C)(CC)C(=O)N1CCC[C@H]1C(=O)N[C@@H](CC(C)C)C(=O)N[C@@](C)(CC)C(=O)N[C@@H](CCC(N)=O)C(=O)N[C@H](CCC(N)=O)C(=O)NC(C)(C)C(=O)NC(C)(C)C(=O)N[C@@H](CCC(N)=O)C(=O)N[C@H](CC(C)C)C(=O)N[C@H](CO)CC(C)C`, the figure is -79.7% (active) and -77.5% (active). As for `COc1cc2c(O[C@@H]3OC[C@H](OC(C)=O)[C@H](OC(C)=O)[C@H]3O)c3c(c(-c4ccc5c(c4)OCO5)c2cc1OC)C(=O)OC3`, the figure is 14.1% (inactive). Next, `C=C1[C@@H](C)C2[C@H](Cc3ccccc3)NC(=O)[C@]23[C@H](OC(C)=O)/C=C/[C@@](C)(O)C(=O)[C@@H](C)C/C=C/[C@H]3[C@@H]1O` (stereo not given in full): 77.2% (inactive); `CC(=O)O[C@@H]1C[C@H]2O[C@@H]3C=C(C)CC[C@]3(C)[C@]1(C)[C@]21CO1`: 7.09% (active).

As for `CC(C)(O)/C=C/C(=O)[C@](C)(O)[C@H]1[C@H](O)C[C@@]2(C)[C@H]3CC=C4[C@@H](C[C@H](O)C(=O)C4(C)C)[C@]3(C)C(=O)C[C@]12C`, the growth is 22.9% (inactive). As for `CC(C)=CCc1c2c(c(O)c3c1O[C@]14C(=C[C@@H]5C[C@H]1C(C)(C)O[C@@]4(C/C=C(/C)C(=O)O)C5=O)C3=O)C=CC(C)(C)O2`, the figure is -75.1% (active); as for `O=C(CCCc1ccc(N(CCCl)CCCl)cc1)OCc1ccccc1`, 91.1% (inactive); as for `C/C=C/CC(C)C(O)[C@H](NC(=O)[C@@H]1CCCN1C(=O)C(C)(C)NC(=O)CCCCCCC)C(=O)N[C@@](C)(CC)C(=O)N[C@@H](CCC(N)=O)C(=O)N[C@H](CCC(N)=O)C(=O)NC(C)(C)C(=O)NC(C)(C)C(=O)N[C@@H](CCC(N)=O)C(=O)N[C@H](CC(C)C)C(=O)N[C@H](CO)CC(C)C` (stereo not given in full), 103% (inactive) and 31.6% (inactive).

`CC1=C(CCC=NNC(N)=O)C2=C(C)C3(CC3)[C@@](C)(O)C(=O)C2=C1`: the growth is 55.4% (inactive).

As to `CC1=C2C(=O)[C@](C)(CO)C=C2C(=O)[C@](C)(O)C12CC2`, the growth is 9.68% (active).

On to `COC1[C@@H]2C[C@H]3C(C)(C)O[C@@](C/C=C(/C)C(=O)O)(C2=O)[C@]32Oc3c(CC=C(C)C)c4c(c(O)c3C(=O)[C@H]12)C=CC(C)(C)O4` (stereo not given in full), for which the growth was -14.7% (active).

Take `CC1=C[C@H]2O[C@@H]3C[C@H]4OC(=O)/C=C\C=C\[C@H]([C@@H](C)O)OCC/C(C)=C/C(=O)OC[C@@]2(CC1)[C@]4(C)[C@]31CO1`: the growth is 0.094% (active). Next, `COc1cc(C)c(-c2ccc(OC)c(=O)cc2C)c(OC)c1OC`: 19.6% (inactive) and 104% (inactive); `CN(CCF)/N=N/c1nc[nH]c1C(N)=O`: 25.9% (inactive); `CC1=C2C(=C[C@@](C)(COC(=O)c3ccc(S(=O)(=O)F)cc3)[C@@H]2OC(=O)c2ccc(S(=O)(=O)F)cc2)C(=O)[C@](C)(O)C12CC2`: -3.99% (active). Turning to `CC1=C(CN(O)C(N)=O)C2=C(C)C3(CC3)[C@@](C)(O)C(=O)C2=C1`, the growth is 86% (inactive).

`C[C@@H]1C[C@H]2C(=O)O[C@@H](C)C(NC(=O)[C@H](Cc3cc(F)cc(F)c3)NC(=O)Nc3ccc(OS(=O)(=O)F)cc3)C(=O)N3CCC[C@H]3C(=O)N3CCO[C@H](C)[C@H]3C(=O)N[C@@H](CO)C(=O)N2C1` (stereo not given in full): the growth was 39% (inactive). With `CC1=C2C(=C[C@@](C)(COC(=O)c3ccc(S(=O)(=O)F)cc3)[C@@H]2O)C(=O)[C@](C)(O)C12CC2`, the growth was -20.5% (active).

Take `Cc1ccc(CNc2nc3ccc(OC/C(=C/F)CN)cc3o2)cn1`: the growth was 97.6% (inactive). As for `COc1cc2c(cc1OC)[C@@H]1N(CC2)C(=O)c2ccccc2[C@@]1(C)C(=O)O`, the figure is 109% (inactive). Next, `COc1cccc2c1cc([N+](=O)[O-])c1c(C(=O)O)cc3c(c12)OCO3`: 101% (inactive). Regarding `CCC(C)[C@H]1C(=O)O[C@H](C(C)C)C(=O)N(C)[C@@H](C(C)C)C(=O)O[C@H](C(C)C)C(=O)N(C)[C@@H](C(C)C)C(=O)O[C@H](C(C)C)C(=O)N1C` (stereo not given in full), the growth was 17.4% (inactive). Next, `COc1cc2c(O[C@@H]3OC[C@H](O)[C@H](O)[C@H]3O)c3c(c(-c4ccc5c(c4)OCO5)c2cc1OC)C(=O)OC3`: 68.8% (inactive); `N#Cc1c(-n2c(Br)c(Br)c3cc(Br)ccc32)[nH]c2c(Br)cc(Br)cc12`: 4.15% (active). As for `N#Cc1nc(-c2ccccc2)oc1N1CCC(S(=O)(=O)F)CC1`, the figure is 103% (inactive); as for `NC1CCc2cc(O)c(O)cc2C1` (stereo not given), 93.1% (inactive). Next, `COc1cc(OC)c(S(=O)(=O)N(CCCl)CCCl)cc1C(=O)/C=C/c1ccc(Cl)cc1`: 48.7% (inactive).

These data come from PubChem BioAssay (NCI).
